From PubChem BioAssay (NCI) come the findings set out here.

Test systems include SK-MEL-2 melanoma; EKVX NSCLC; SN12C renal; UO-31 renal; TK-10 renal; A498 renal; CCRF-CEM leukemia; MOLT-4 leukemia; SR leukemia; RPMI-8226 leukemia; OVCAR-8 ovarian; OVCAR-5 ovarian; OVCAR-4 ovarian; SK-OV-3 ovarian; IGROV1 ovarian; OVCAR-3 ovarian; HS 578T breast; NCI/ADR-RES ovarian.
What all share (assay): NCI-60 one-dose screen, 48 h (100 = growth as untreated, 0 = no growth, -100 = all killed)
What all share (settings): 10 µM unless noted

The structures appear in SMILES notation. This is part of a sample that, as a whole, favours compounds with a hit. Of some 83,000 tested, about 20% had one in any assay.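 48-hour exposure, single concentration, 96-well plates; percent growth endpoint where 0 means no net growth. Active: below 10.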 Unmarked numbers belong to inactive results. The source made the active and inactive calls.

On to `COc1ccccc1NC(=O)COc1ccc(/C=C2/Oc3cc4occc4c(OC)c3C2=O)cc1OC`, for which the growth with SK-MEL-2 melanoma is 108%; in the assay with EKVX NSCLC, 99.2%; in the assay with SN12C renal, 104%; in the assay with UO-31 renal, 99.9%; in the assay with TK-10 renal, 119%; in the assay on A498 renal, 99%. Further, the growth with CCRF-CEM leukemia was 69.9%; in the assay on MOLT-4 leukemia it was 83.4%; in the assay on SR leukemia, 93.5%; in the assay with RPMI-8226 leukemia, 66.7%; in the assay on OVCAR-8 ovarian, 85.4%; in the assay with OVCAR-5 ovarian, 111%. The growth with OVCAR-4 ovarian is 112%; in the assay on SK-OV-3 ovarian it was 110%; in the assay with IGROV1 ovarian it was 122%; with OVCAR-3 ovarian, 105%; with HS 578T breast, 112%; with NCI/ADR-RES ovarian, 90.8%.
In the case of `Cc1nc(N)nc(SCc2ccccc2)c1Br`, the growth in the assay on SK-MEL-2 melanoma is 89.9%; in the assay with EKVX NSCLC it was 85.7%; with SN12C renal, 91.6%; in the assay on UO-31 renal, 54.7%; in the assay with TK-10 renal it was 112%; with A498 renal it was 63.4%. Further, the growth in the assay on CCRF-CEM leukemia was 82.4%; with MOLT-4 leukemia it was 63.7%; in the assay with SR leukemia, 74.4%; with RPMI-8226 leukemia, 81.1%; in the assay with OVCAR-8 ovarian, 89.9%; in the assay on OVCAR-5 ovarian, 111%. Moreover, the growth with OVCAR-4 ovarian was 86.2%; in the assay with SK-OV-3 ovarian, 84.2%; in the assay on IGROV1 ovarian, 82.7%; in the assay with OVCAR-3 ovarian, 107%; in the assay on HS 578T breast it was 87.6%; with NCI/ADR-RES ovarian, 95.9%.
For the molecule `O=C1CCC(=O)N1C1CCCCC1`, the growth in the assay on SK-MEL-2 melanoma is 103%; in the assay on EKVX NSCLC, 98.4%; in the assay on SN12C renal, 100%; in the assay with UO-31 renal, 84.3%; in the assay with TK-10 renal it was 105%; in the assay on A498 renal, 97.1%. In addition, the growth is 108% with CCRF-CEM leukemia; 95.7% in the assay on MOLT-4 leukemia; 96.4% in the assay on SR leukemia; 109% in the assay on RPMI-8226 leukemia; 112% with OVCAR-8 ovarian; 109% with OVCAR-5 ovarian. For the same molecule, the growth in the assay on OVCAR-4 ovarian was 104%; in the assay with SK-OV-3 ovarian it was 103%; in the assay with IGROV1 ovarian, 91.9%; in the assay with OVCAR-3 ovarian, 102%; in the assay with HS 578T breast, 97.5%; in the assay on NCI/ADR-RES ovarian, 102%.
Turning to `Cc1nccc2c3ccc(OCc4cn(-c5ccc(Br)cc5)nn4)cc3n(CCCc3ccccc3)c12`, the growth with SK-MEL-2 melanoma was 107%; with EKVX NSCLC, 68.9%; with SN12C renal, 66.9%; in the assay on UO-31 renal it was -73.5% (active); with TK-10 renal, 34.1%; in the assay with A498 renal it was 110%. In addition, the growth was 15% in the assay with CCRF-CEM leukemia; 41.2% in the assay on MOLT-4 leukemia; -29.8% (active) in the assay with SR leukemia; 8.43% (active) in the assay with RPMI-8226 leukemia; 2.18% (active) in the assay on OVCAR-8 ovarian; 49.6% in the assay on OVCAR-5 ovarian. The growth was 63.2% with OVCAR-4 ovarian; 90% with SK-OV-3 ovarian; 60.4% in the assay on IGROV1 ovarian; 104% in the assay on OVCAR-3 ovarian; -6.57% (active) in the assay with HS 578T breast; -36.1% (active) in the assay on NCI/ADR-RES ovarian.
For the molecule `CCOC(=O)C1=C(N)Oc2cc(OC)ccc2C1c1ccc(F)c(F)c1` (configuration not stated), the growth was 11.8% in the assay with SK-MEL-2 melanoma; 40.1% with EKVX NSCLC; 47.1% in the assay on SN12C renal; 44.2% in the assay on UO-31 renal; 63.3% in the assay with TK-10 renal; 4.52% (active) with A498 renal. Further, the growth in the assay with CCRF-CEM leukemia is 20.4%; with MOLT-4 leukemia, 28.6%; with SR leukemia it was 12.7%; with RPMI-8226 leukemia, 6.63% (active); in the assay with OVCAR-8 ovarian, 36%; with OVCAR-5 ovarian, 56.9%. Further, the growth in the assay on OVCAR-4 ovarian is 69.4%; with SK-OV-3 ovarian it was 22.8%; with IGROV1 ovarian, 54.1%; in the assay with OVCAR-3 ovarian it was 17.7%; in the assay with HS 578T breast, 28.4%; with NCI/ADR-RES ovarian it was 25.5%.
`COC(=O)/C=C/C(=O)c1cc(C)cc(C)c1O`: the growth in the assay on SK-MEL-2 melanoma was 99.2%; in the assay with EKVX NSCLC, 95.9%; in the assay on SN12C renal it was 109%; with UO-31 renal, 88%; in the assay on TK-10 renal, 96.9%; in the assay on A498 renal, 105%. Also, the growth in the assay with CCRF-CEM leukemia was 90.3%; with MOLT-4 leukemia, 89.8%; in the assay on SR leukemia it was 90%; in the assay on RPMI-8226 leukemia it was 104%; with OVCAR-8 ovarian it was 111%; in the assay with OVCAR-5 ovarian, 98.9%. Besides, the growth in the assay on OVCAR-4 ovarian was 101%; in the assay with SK-OV-3 ovarian, 104%; in the assay on IGROV1 ovarian it was 106%; with OVCAR-3 ovarian it was 102%; in the assay on HS 578T breast, 112%; in the assay with NCI/ADR-RES ovarian, 99.5%.
Take `COc1ccc(Cl)cc1NC(=O)c1cc2c([nH]1)-c1nc(N)sc1CCC2`: the growth with SK-MEL-2 melanoma was 98%; with EKVX NSCLC, 92.5%; in the assay on SN12C renal, 97.4%; in the assay with UO-31 renal, 79.4%; with TK-10 renal, 97.8%; in the assay on A498 renal, 95.9%. The growth was 86.7% in the assay with CCRF-CEM leukemia; 62% in the assay on MOLT-4 leukemia; 79.4% in the assay on SR leukemia; 108% in the assay on RPMI-8226 leukemia; 101% with OVCAR-8 ovarian; 103% with OVCAR-5 ovarian. The growth is 111% in the assay with OVCAR-4 ovarian; 98.4% in the assay with SK-OV-3 ovarian; 106% with IGROV1 ovarian; 106% in the assay on OVCAR-3 ovarian; 108% in the assay on HS 578T breast; 92.7% in the assay with NCI/ADR-RES ovarian.
Regarding `COc1ccccc1C(OC(C)=O)OC(C)=O`, the growth with SK-MEL-2 melanoma is 90.7%; with EKVX NSCLC, 99%; with SN12C renal it was 111%; in the assay on UO-31 renal, 89.9%; in the assay with TK-10 renal it was 91.1%; with A498 renal it was 113%. Besides, the growth is 113% with CCRF-CEM leukemia; 103% in the assay on MOLT-4 leukemia; 88.7% with SR leukemia; 101% with RPMI-8226 leukemia; 112% in the assay on OVCAR-8 ovarian; 112% in the assay on OVCAR-5 ovarian. For the same molecule, the growth in the assay on OVCAR-4 ovarian is 111%; with SK-OV-3 ovarian, 104%; in the assay on IGROV1 ovarian, 112%; in the assay with OVCAR-3 ovarian, 106%; in the assay on HS 578T breast, 106%; in the assay on NCI/ADR-RES ovarian, 100%.
`COc1ccc(/C(Cl)=N/N=C(\Cl)c2cc(OC)c(OC)c(OC)c2)cc1OC(C)=O`: the growth was 92.3% in the assay with SK-MEL-2 melanoma; 111% with EKVX NSCLC; 96.1% in the assay on SN12C renal; 65.5% with UO-31 renal; 81.1% in the assay on TK-10 renal; 90.2% with A498 renal. Further, the growth with CCRF-CEM leukemia is 94.4%; with MOLT-4 leukemia, 82.4%; with SR leukemia it was 77.4%; in the assay with RPMI-8226 leukemia it was 89.4%; with OVCAR-8 ovarian, 79.9%; in the assay with OVCAR-5 ovarian it was 107%. The growth was 99.4% in the assay with OVCAR-4 ovarian; 80% in the assay on SK-OV-3 ovarian; 105% with IGROV1 ovarian; 101% with OVCAR-3 ovarian; 90.4% in the assay on HS 578T breast; 89.1% in the assay with NCI/ADR-RES ovarian.
